Compound activity as filed in PubChem.
proKLK7 act: activates the human kallikrein-7 zymogen; P49862; purified proKLK7, EDANS-DABCYL substrate fluorescence; 100% is mature enzyme control, 0% vehicle; activation, % at 7 µM; 370,000 compounds, 0.9% hits;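 active = activation above the mean of all tested compounds plus 3 SD, computed per campaign excluding outliers beyond control limits, cut at about 13% in these data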
Target sequence (P49862 whole entry, looked up): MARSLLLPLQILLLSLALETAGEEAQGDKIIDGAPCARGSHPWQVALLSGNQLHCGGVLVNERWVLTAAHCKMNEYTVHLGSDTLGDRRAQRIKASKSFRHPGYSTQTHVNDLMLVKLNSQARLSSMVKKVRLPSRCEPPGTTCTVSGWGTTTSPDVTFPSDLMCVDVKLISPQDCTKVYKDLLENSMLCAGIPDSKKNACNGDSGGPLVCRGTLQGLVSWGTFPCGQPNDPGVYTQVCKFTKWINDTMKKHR
PP5 inh: PP5 (human) phosphatase inhibition; P53041; purified PP5c, OMFP substrate fluorescence; inhibition, % at 6.7 µM; 320,000 compounds, 0.18% hits; AID 1987;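 active = inhibition above the campaign's mean inhibition across all tested compounds plus 3 SD, cut at about 9.5% in these data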;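 also: 0% = DMSO only and 100% = 100 µM cantharidin control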
PP1 inh: blocks human PP1-alpha phosphatase, a PP5 counter-screen. P62136. purified PP1alpha, OMFP fluorescence. inhibition, % at 6.7 µM. 320,000 compounds, 0.9% hits. AID 2235;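 active = inhibition above the mean inhibition of all tested compounds plus 3 SD, computed separately for each screening campaign, cut at about 15% in these data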
JMJD2C inh: human JMJD2C demethylase inhibition | Q9H3R0 | GST-JMJD2C(1-420) H3K9me3 demethylation, DELFIA europium | inhibition, % at 2.35 µM | 330,000 compounds, 0.069% hits | AID 2099;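 active = more than half of a compound's replicate wells show inhibition beyond 50%, single wells judged on their own value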;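 also: signal counts dimethyl H3K9 product captured on neutravidin plate; 0% = median of DMSO wells and 100% = 0.3 times that DMSO median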
Target sequence (Q9H3R0 1-420 limits assumed): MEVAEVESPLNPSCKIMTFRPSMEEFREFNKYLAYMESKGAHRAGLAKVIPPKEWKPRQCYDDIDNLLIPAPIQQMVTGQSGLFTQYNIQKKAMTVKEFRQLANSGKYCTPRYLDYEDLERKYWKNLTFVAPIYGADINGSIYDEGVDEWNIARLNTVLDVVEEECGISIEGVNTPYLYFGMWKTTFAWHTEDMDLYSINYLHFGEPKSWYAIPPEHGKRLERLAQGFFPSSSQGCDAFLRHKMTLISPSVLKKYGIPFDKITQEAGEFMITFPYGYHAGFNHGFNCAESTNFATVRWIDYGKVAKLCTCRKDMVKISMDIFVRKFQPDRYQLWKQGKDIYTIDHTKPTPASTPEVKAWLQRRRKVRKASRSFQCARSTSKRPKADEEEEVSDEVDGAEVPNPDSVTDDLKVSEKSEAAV
NR1D1 modulator: modulators of human Rev-erb alpha DNA binding | Rev-erbα–FITC-DNA binding, fluorescence polarization, 90 min | activity, % at 10 µM | P20393 | 370,000 compounds, 0.79% hits | AID 1259318;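 active = activity above about 14%, limit read from the data; passing the limit was not always enough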;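 also: 0% = DMSO wells with 35 nM protein and 100% = DMSO wells with 750 nM protein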
PG9 Ab binder: binds the HIV-1 gp120 antibody PG9. TR-FRET gp120-PG9 antibody binding. inhibition, % at 6.7 µM. 360,000 compounds, 0.43% hits; in the data active = inhibition above about 8.5%
PP5 conf: PP5 (human) inhibition, confirmation; 460 compounds, 22% hits; Purified PP5, fluorogenic phosphatase substrate, fluorescence; shares compounds with PP5 inh; AID 2331; inhibition, % at 6.7 µM; in the data active = inhibition above about 9.5%
PP1 counter 3x: PP1 phosphatase inhibition, counter-screen for PP5 inhibitors; shares compounds with PP5 inh; PP1 enzyme, fluorescent phosphatase substrate; inhibition, % at 6.7 µM; 460 compounds, 4% hits; in the data active = inhibition above about 16%
* = called active by the depositor; / = no result shown. An excerpt weighted towards active compounds, which were near 2.8% of everything screened.

SMILES	proKLK7 act	PP5 inh	PP1 inh	JMJD2C inh	NR1D1 modulator	PG9 Ab binder	PP5 conf	PP1 counter 3x
CC(=O)C1=C(c2ccc(Br)cc2)C(=O)c2ccccc2C1=O	-0.1	11.1*	7.7	14.8	8.4	-0.7	10.4*	4.7
COc1cc(C(=O)Nc2ccc3nc(N4CCN(C)CC4)cc(C)c3c2)cc(OC)c1OC	-0.3	4.0	0.6	0.3	1.7	-1.2	/	/
Nc1ccc(-c2nc3ccc([N+](=O)[O-])cc3[nH]2)cc1	0.1	11.8*	-1.3	-2.5	6.6	-0.3	-5.3	-3.6
O=C(CCC(=O)N1CCOCC1)Nc1nnc(C2CCCCC2)s1	0.2	11.5*	-2.6	-3.9	-1.3	-1.7	-5.3	-4.1
COc1ccc(-c2n[nH]c(C)c2-c2ccc(Cl)cc2)c(O)c1OC	0.2	10.2*	5.5	-7.2	-3.6	-1.9	3.6	5.2
CC(C)C[C@H](NC(=O)c1[nH]cnc1C(=O)N[C@H](C)c1ccccc1)C(=O)OC(C)(C)C	1.6	10.2*	11.2	14.0	-2.1	0.0	7.7	8.8
CCCOc1cccc(C2C(C(=O)c3ccco3)=C(O)C(=O)N2c2nnc(C)s2)c1 (stereo not drawn)	0.1	-1.8	-0.2	-7.4	9.4	-1.2	/	/
O=C(O[C@H]1CC[C@@]23CCCN2C(=O)CCC[C@H]3C1)N1CCCC1	/	/	/	/	-9.1	/	/	/
COCC(C)n1c(-c2ccc3c(c2)NC(=O)CO3)csc1=Nc1ccc(OC(F)F)cc1 (stereo not drawn)	0.1	12.2*	2.8	-18.6	2.9	-0.5	1.7	2.6
COc1cc(OC)cc(-c2csc(N3CCC(C(N)=O)CC3)n2)c1	/	/	/	/	2.4	/	/	/
CN1C(c2ccccc2)CC2CN(c3ccccc3)C(=O)C21 (stereo not drawn)	-0.7	/	/	/	3.9	/	/	/
CN(C)CCCNc1oc(/C=C/c2ccccc2)nc1C#N	1.2	-0.7	1.7	8.3	-0.6	0.4	/	/
Cc1[nH]c(=O)[nH]c(=O)c1CCSSCCc1c(C)[nH]c(=O)[nH]c1=O	0.5	/	/	/	1.8	0.8	/	/
O=C(C1=C(O)C(=O)N(CC2CCCO2)C1c1ccccc1Cl)c1ccco1 (stereo not drawn)	0.5	-0.8	2.8	-9.7	-6.7	6.8	/	/
CC(C)(C)c1ccc(S(=O)(=O)N2CCCC(C(=O)N3CCN(Cc4ccccc4)CC3)C2)cc1 (stereo not drawn)	0.4	/	/	/	-0.6	/	/	/
CCCOC(=O)c1c(-c2ccc(C)cc2C)csc1NC(=O)C1C2CCC(O2)C1C(=O)O (stereo not drawn)	0.1	10.8*	2.9	7.0	4.2	2.3	-1.4	5.4
CC(C)(C)P(=O)(CO)c1ccccc1 (stereo not drawn)	-0.1	10.8*	-2.2	-3.6	4.7	0.3	-2.7	-3.9
Nc1c(C(=O)NCc2ccc3c(c2)OCO3)c2nc3ccccc3nc2n1CCCN1CCOCC1	-16.1	9.7*	4.2	-2.1	0.7	-0.4	13.3*	4.1
CCOC(=O)c1nn(-c2ccc(C)cc2)c(=O)c2c(N)scc12	1.0	10.0*	3.9	14.5	-2.6	-0.5	22.6*	-2.9
COc1ccc2nc(NN=Cc3cccc(C)n3)cc(C)c2c1	-8.6	/	/	/	-8.1	-5.6	/	/
COC(=O)c1ccsc1NS(C)(=O)=O	0.0	/	/	/	2.5	-0.8	/	/
CCCCN(CC)CCCNC(=O)c1cc2c(=O)n(CC)c3ccccc3c2s1	10.7	-1.3	1.3	-21.6	-1.8	0.7	/	/
O=C(CS(=O)(=O)c1ccc(Cl)c(Cl)c1)Nc1ccccc1Cl	-0.1	11.0*	1.4	1.2	0.8	-0.4	-4.3	-2.8
COc1ccc(-c2nc3c(-c4ccccc4)cnn3cc2C)cc1F	-0.1	3.5	-0.1	5.0	9.4	-0.5	/	/
Clc1ccccc1-c1cccc2nccn12	0.7	/	/	/	3.8	-1.3	/	/
SMILES	proKLK7 act	PP5 inh	PP1 inh	JMJD2C inh	NR1D1 modulator	PG9 Ab binder	PP5 conf	PP1 counter 3x
C[C@H](NC(=O)c1nc[nH]c1C(=O)N[C@@H](Cc1ccccc1)C(=O)OC(C)(C)C)C(=O)OC(C)(C)C	0.1	10.8*	11.1	1.2	5.7	0.5	7.1	10.0
O=C1OCCC1Sc1nnc(-c2cccc(Br)c2)o1 (stereo not drawn)	-0.2	12.2*	-3.6	-4.3	3.3	-1.7	-3.4	-3.4
Nc1ncc(Br)cc1S(=O)(=O)Nc1cc(C(F)(F)F)cc(C(F)(F)F)c1	0.1	9.6*	7.8	0.3	-3.4	1.1	5.1	11.9
CN1CCN(C(=O)/C=C\c2ccc(Cl)cc2)CC1	-0.1	4.2	0.6	-4.0	-9.1	0.4	/	/
CCCCNC(=O)C[C@H]1C[C@@]2(C(=O)OC)C(=C[C@H](C(C)(C)C)O[C@@H]2C)N(CCc2ccc(OC)c(OC)c2)C1=O	-0.9	/	/	/	-3.8	/	/	/
CC(C)C[C@H](NC(=O)c1nc[nH]c1C(=O)N[C@@H](CC(C)C)C(=O)OC(C)(C)C)C(=O)OC(C)(C)C	-0.2	10.2*	4.0	-49.3	3.9	-1.2	5.8	6.8
COc1ccc(-c2ccc3c(c2)c(Sc2ccccc2)c(-c2ccccc2)n3C)cc1	0.2	/	/	/	3.4	1.0	/	/
CCCC(=O)N1CCC[C@]2(CC[C@@H](CCC(C)=O)O2)C1	0.3	/	/	/	1.1	/	/	/
CCOc1cc(S(=O)(=O)n2cc(-c3ccc(F)cc3)c(N)n2)cc(OCC)c1OCC	-0.2	11.1*	6.3	0.8	8.2	0.3	5.2	0.5
N#Cc1c(NC(=O)c2ccc(Br)o2)n(-c2ccccc2)c2nc3ccccc3nc12	10.7	11.5*	9.3	-2.6	1.4	-0.1	32.9*	16.3*
Cc1cc(NC(=O)c2ccccc2)n(C)n1	-0.1	-1.1	0.5	-0.5	-0.3	1.0	/	/
O=C(NC1(O)C(=O)c2ccccc2C1=O)c1ccc(C(F)(F)F)cc1	1.1	17.9*	5.6	-13.0	8.2	0.7	37.9*	12.6
CCOC(=O)c1c(C)[nH]c(C(=O)CSc2ccccc2)c1C	-0.9	2.3	-1.4	17.9	1.8	3.4	/	/
Cc1ccc(C(=O)NC2(O)C(=O)c3ccccc3C2=O)cc1C	0.4	15.0*	1.7	9.1	2.3	-0.5	41.2*	4.0
COCCn1c(N)c(C(=O)NCc2cccs2)c2nc3ccccc3nc21	-56.2	10.7*	0.2	-7.8	0.6	-1.4	5.1	3.9
Cc1ccc(CNC(=O)c2ccc(C#CC(C)(C)O)s2)cc1	0.1	9.6*	0.7	-29.5	4.8	-0.8	-2.7	-1.9
